Among all 400,000 compounds or so, about 13,000 (3.2%) were called active. About 18% were inconclusive and are not listed. The call rests on the fitted dose curve; in most records, active means well fitted cell-killing curve with a large enough effect; inconclusive means small, poorly fitted or top-dose-only effect, or effect the other way; inactive means flat fitted curve, though single readings scatter. What follows is part of a selection rich in actives, with near analogues and random picks from the rest.
Assay: qHTS assay for MDR1-selective chemotherapeutics: Primary screen using the drug-selected MDR subline cells KB-V1; further: nearly all actives have a fitted effect of over 60% in size
Conditions: KB-V1 MDR cells viability, CellTiter-Glo, 72 h; series mostly up to 46.1 µM; activity change, negative = cytotoxicity: at the top concentration
Source text: A prime difficulty in effectively treating cancer is the development of cellular resistance to multiple structurally unrelated anticancer drugs, a phenomenon known as multidrug resistance (MDR). […] Numerous strategies to overcome P-gp-mediated MDR have been explored, including the design of drugs that evade recognition and efflux, and development of inhibitors to block efflux and restore drug accumulation. […] An alternative approach is to exploit resistance by identifying drugs that target MDR cells over the non-resistant parental cells from which they were selected. […] The development of MDR1-selective agents represents a new strategy for resolving multidrug resistance, as it remains a long-standing clinical challenge for cancer chemotherapy.
Our goal is to identify compounds that selectively kill P-gp-expressing MDR cells. We will identify MDR1-selective compounds by comparing toxicity of compounds in the screening library against parental, drug-naive (KB-3-1) adenocarcinoma cells as well as their drug-selected MDR sub-line (KB-V1). The differential toxicity of compounds against these two cell lines will be used to identify MDR1-selective compounds, whose cytotoxicity is potentiated, rather than diminished, by P-gp expression. This assay will be utilized to conduct a quantitative high-throughput screen (qHTS) in collaboration with the NIH Chemical Genomics Center to identify selective agents, and probe hits arising from the screen will be validated using secondary assays and characterized through a well-established follow-up research program. This screen was run against the entire NCGC library collection of about 400,000 compounds.
NIH Molecular Libraries Probe Production Network [MLPCN]
NIH Chemical Genomics Center [NCGC]
PI: Michael Gottesman, National Cancer Institute, NIH
Briefly, 5 microL of media containing either KB-V1 cells (columns 1-2, 4-48) are dispensed into Greiner white, treated solid-bottom 1536-well assay plates (media-only control is added to column 3). Compounds are then transferred via Kalypsys pin tool equipped with 1536-pin array (10 nL slotted pins, V&P Scientific, San Diego, CA). Following addition of compound, the plates are incubated at 37 degrees C for 72 hours. CellTiter-Glo (2.5 µL/well) is then added, and the plates are read in a ViewLux reader (Perkin-Elmer, clear luminescence filter, 1 second exposure, 1x binning) following a 10 minute incubation. All cells are dispensed in DMEM phenol-red free media containing 10% FBS.
Library plates were screened starting from the lowest and proceeding to the highest concentration. Vehicle-only plates, with DMSO being pin-transferred to columns 5-48, will be inserted uniformly at the beginning and the end of each library in order to monitor and record any shifts in the background, which can be affected by reagent dispensers or loss in enzyme activity over time. Screening data will be corrected, normalized, and concentration-effect relationships will be derived by using publicly-available NCGC, NCATS curve fitting algorithms (http://ncgc.nih.gov/pub/openhts).
On the % scale 0 is the no-effect control and ±100 the full control effect; potency means the concentration at half of the fitted maximal effect.

Row | SMILES | activity change, negative = cytotoxicity | Potency
1 | C[C@H](NC(=O)[C@@H]1CCCN1C(=O)[C@@H]1CCCN1C(=O)c1ccccc1)c1ccccc1 | 0.427% (inactive) | 
2 | CCCCc1c(-c2ccc(Br)cc2)ncn1CCc1ccccc1OC |  | 20.6 µM (active)
3 | C#CCN(C[C@H]1[C@H](OC(=O)NC2CCCC2)[C@H](OC(=O)NC2CCCC2)C[C@H]2C(=O)N(c3ccccc3)C(=O)[C@@H]12)S(=O)(=O)c1ccc(C)cc1 | 11.7% (inactive) | 
4 | Cc1cccc(C(=O)NC2CCN(CC(=O)Nc3cccc(Cl)c3)CC2)c1 | -32.8% (inactive) | 
5 | O=C(C(=O)N1CCN(c2ccccc2)CC1)c1ccc2c(c1)OCO2 | -14.5% (inactive) | 
6 | O=C(Nc1cccc2ccccc12)NC1CC1 | 11.2% (inactive) | 
7 | O=C(NCCc1ccccc1)c1ccc2c(c1)N(Cc1ccccc1)CCS2 | -0.57% (inactive) | 
8 | COCCNc1nc(Nc2ccccc2Cl)c2sc(-c3ccccc3)cc2n1 | 1.9% (inactive) | 
9 | Cc1c(NC(=S)NCc2ccc(F)cc2)cccc1[N+](=O)[O-] | -18.7% (inactive) | 
10 | O=S1(=O)CC(N2CCSCC2)CN1Cc1cn(Cc2cccc(Cl)c2)nn1 (configuration not stated) | 12.2% (inactive) | 
11 | COc1cc(C2CC(=O)Oc3cc(OC)c(OC)c(OC)c32)cc(OC)c1OC (configuration not stated) | -0.0159% (inactive) | 
12 | CCN1CCN(c2c(Cl)cccc2NC(=O)c2ccc(Br)o2)CC1 | -4.86% (inactive) | 
13 | C=CCn1nc(C(=O)OCC)cc1-c1sc(NC(=O)c2ccccc2)nc1C | -21.4% (inactive) | 
14 | Cc1cccc(N2CCN(c3c(CN4CCCC4)c(=O)oc4ccccc34)CC2)c1C | 13.2% (inactive) | 
15 | CCCCCc1c(-c2ccc(OC)c(OC)c2)ncn1CCc1ccccc1OC |  | 14.6 µM (active)
16 | O=C(c1ccc(S(=O)(=O)c2ccccc2)cc1)N1CCCCCC1 | 1.57% (inactive) | 
17 | CN(Cc1ccccc1)C(=O)CSc1nc2ccccc2[nH]1 | -16% (inactive) | 
18 | CCc1nc2c(OCC(N)=O)cccn2c1N(C)C(=O)c1ccc(OC)cc1 | 0% (inactive) | 
19 | CCN(CCN(C)C)C(=O)c1ccc2nc(C)c(N(C)C(=O)CCc3ccccc3)n2c1 | 4.85% (inactive) | 
20 | CN(C)Cc1cn(-c2ccccc2)nc1-c1ccccc1 | -7.78% (inactive) | 
21 | Cc1ccc(S(=O)(=O)N(CCc2ccccc2)c2ccc3c(c2)C2CC3CCN2C(=O)OCc2ccccc2)cc1 (configuration not stated) | -9.87% (inactive) | 
22 | Cc1ccc(-c2c(N)nc3ncccn23)cc1 | 3.58% (inactive) | 
23 | COCCCNC(=O)CNC(=S)N(Cc1cc(OC)c(OC)c(OC)c1)C1CCCC1 |  | 20.6 µM (active)
24 | COc1cc(-c2c(-c3ccc4c(c3)OCO4)noc2C)ccc1F |  | 5.8 µM (active)

Row | SMILES | activity change, negative = cytotoxicity | Potency
25 | COc1cc(Cn2c3ccc(NC(=O)CC(C)c4ccccc4)cc3c(=O)n2C)ccc1F (configuration not stated) | -18.4% (inactive) | 
26 | COc1ccccc1CNC(=O)c1ccc(N(C)S(=O)(=O)c2ccc(C)cc2)cc1 | -19% (inactive) | 
27 | CC(C)Cc1nc(Nc2ccc(S(=O)(=O)N3CCCC3)cc2)c2nnn(Cc3ccccc3)c2n1 |  | 20.6 µM (active)
28 | CCOC(=O)c1c(NC(=O)CSc2nnc(Cc3csc(N)n3)n2C)sc(C)c1C | 4.84% (inactive) | 
29 | CCn1cc(C(=O)N(C)Cc2ccccc2)c(=O)c2cc(S(=O)(=O)N3CCCCCC3)ccc21 | 0% (inactive) | 
30 | OC(c1ccc(Cl)c(F)c1)c1ncc(-c2ccccc2Cl)[nH]1 (configuration not stated) | -18.9% (inactive) | 
31 | COc1ccc(C(=O)ON=C2c3ccccc3-c3ccccc32)cc1OC | -13.7% (inactive) | 
32 | CC1Cc2ccccc2N1C(=O)Cn1cnc2ccccc2c1=O (configuration not stated) | -2.59% (inactive) | 
33 | COc1ccccc1CC(=O)Nc1ccc(F)cc1F | 0.422% (inactive) | 
34 | COc1ccc2c(c1)CCc1c(C(=O)N3CCCC3)noc1-2 | -12.9% (inactive) | 
35 | CCN1CCN(c2ccc([N+](=O)[O-])cc2C(=O)c2ccc(Cl)cc2)CC1 |  | 23.1 µM (active)
36 | Cc1c(CN2CCC(CO)(CCOc3ccccc3)CC2)[nH]c2ccc(Cl)cc12 |  | 5.8 µM (active)
37 | Cn1cc(S(=O)(=O)N2CCCCCC2)cc1C(=O)N1CCN(c2ccc(F)cc2)CC1 | -10.1% (inactive) | 
38 | CCS(=O)(=O)N1Cc2ccccc2CC1C(=O)Nc1ccc(OC)cc1OC (configuration not stated) | 3.09% (inactive) | 
39 | Cc1sc2nc(-c3ccccc3F)oc(=O)c2c1C | 23.8% (inactive) | 
40 | CCOC(=O)c1c(C)oc2nc(C)nc(Nc3ccc(CC)cc3)c12 | 2.93% (inactive) | 
41 | CCCC(=O)Nc1ccc2oc(-c3ccc(O)c(Br)c3)nc2c1 | 0% (inactive) | 
42 | Cc1ccc(S(=O)(=O)N2CCOCC2)cc1C(=O)NCc1ccc(F)cc1 | 0.614% (inactive) | 
43 | N=C1C(c2nc3ccccc3[nH]2)=C(O)CN1NC(=O)c1c[nH]c2ccccc12 | 11.8% (inactive) | 
44 | COc1cc(OC)c(C(=O)Nc2ccc(N(C)C)cc2)cc1OC | -28.8% (inactive) | 
45 | COC(=O)c1ccc(C2C(C(=O)Nc3ccccc3)=C(C)Nc3nc4ccccc4n32)cc1 (configuration not stated) | -5.17% (inactive) | 
46 | CCN(CC(=O)Nc1ccccc1OC)C(=O)CC1CC2CCC1C2 (configuration not stated) |  | 16.4 µM (active)
47 | CCOc1ccccc1NC(=S)C(=C([O-])c1ccc2c(c1)OCCO2)[n+]1ccc(CC)cc1 | -25.9% (inactive) | 

From PubChem BioAssay AID1347076 (National Center for Advancing Translational Sciences (NCATS), 2019)
